Source: PubChem BioAssay (NCI)
Compounds without any hit were thinned out: in the full panel of roughly 79,000, 15% have a hit. Unmarked numbers belong to inactive results. Active and inactive are the calls of the source. Rule as the data show it: active = growth inhibition above about 70%; inactive = the rest.

Assay: NCI Yeast Anticancer Drug Screen. Data for the rad50 strain (AID 155);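 also: 0% = growth of vehicle-only cultures of the same strain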
Settings: S. cerevisiae rad50 strain growth inhibition; at 50.0 µM; stronger effect = higher value
In short: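 DNA repair mutant yeast, compound exposure, growth read-out; inhibition is taken relative to vehicle.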

SMILES | growth inhibition
CC(=O)Oc1ccccc1C(=O)/C=C/c1ccccc1 | -11.2%
CN(C)C(=S)/N=c1\ssc(=S)n1-c1ccccc1 | -13.9%
CCOC(=O)C(NS(=O)(=O)c1ccccc1)(C(F)(F)F)P(=O)(OCC(C)C)OCC(C)C (centres undefined) | 98.5% (active)
CC(C)Nc1nc(NC(C)C)c2cnn(-c3ccccc3)c2n1 | 96.7% (active)
CCCCCCCCC1(OCCCS(=O)(=O)O)COc2ccccc2OCCOCCOc2ccccc2OC1 | 97.9% (active)
Oc1ccc2c(c1)Cc1ccccc1-2 | 93.2% (active)
CCOC(=O)N1C2C=CC(=O)C(C=C2)N1C(=O)OCC (centres undefined) | 72.8% (active)
CC(=O)OCc1ccc2c(c1)C(O)NC(=O)O2 (centres undefined) | 36%
CC(C)=CCc1ccc(O)cc1 | -3.15%
CCCCCCCCC(=O)Cl | 74.4% (active)
O=S1(=O)C(C(O)(c2ccccc2)c2ccccc2)CCCN1c1ccccc1 (centres undefined) | 76.5% (active)
CCCCCCCCCCCCNCC(=O)O | 92.9% (active)
CC(C)=CCc1c2c(c(O)c3c(=O)c(-c4ccc(O)cc4O)coc13)C=CC(C)(C)O2 | 83.2% (active)
O=C(CCC(O)(c1ccccc1)c1ccccc1)c1ccccc1 | 65.8%
CS(=O)(=O)OCCN(CCOS(C)(=O)=O)c1ccc(C=Nc2ccc(-c3csc(-c4ccc(Br)cc4)n3)cc2)cc1 | 94% (active)
O=P(O)(CN1CCN(CP(=O)(O)c2ccccc2)CCN(CP(=O)(O)c2ccccc2)CC1)c1ccccc1 | 86.7% (active)
CC(C)c1ccc2c(c1)CCC1C(C)(CN)CCCC21C (centres undefined) | 99.2% (active)
Cc1ccc(S(=O)(=O)NNc2nc(N3CCOCC3)nc(N3CCOCC3)n2)cc1 | 28.1%
O=C1OC(CC(=O)c2ccc(Cl)cc2Cl)C(Cl)=C1Cl (centres undefined) | 51%
CCOC(=O)c1ccc(-n2c(C)nc3ccc(Br)cc3c2=O)cc1 | 53%

SMILES | growth inhibition
CCN(CC)CCOc1ccc(C=C2c3ccccc3-c3ccccc32)cc1 | 99.2% (active)
Cc1nn(C(=O)c2ccccc2O)c2c1C(c1ccc(O)cc1O)SC(N)=N2 (centres undefined) | 46%
CN(NC(=O)/C(=C/c1cc(Cl)cc(Cl)c1O)NC(=O)c1ccccc1)c1cnn(-c2ccccc2)c(=O)c1Cl | 52.9%
Cn1c(=S)c2[nH]c(SCc3ccncc3)nc2n(C)c1=O | 47.2%
O=C1N=c2ccc(Br)cc2=C1c1sc(=O)n(Cc2nc3ccccc3[nH]2)c1O | 70.5% (active)
N#C/C(=C\c1cccnc1)c1csc2ccccc12 | 95.3% (active)
Cc1nn(CCO)c(=O)c(C#N)c1C | 66.2%
CN(/N=C/c1ccc(C(=O)O)cc1)C1=NCCCCN1 | 5.85%
C=CCCCN1C(=O)C2C3c4ccccc4C(C=O)(c4ccccc43)C2C1=O (centres undefined) | 32.1%
CC(Cc1ccccc1)N1C(=O)C=CC1=O (centres undefined) | 91.8% (active)
O=C(Nc1c(Cl)cc([N+](=O)[O-])cc1Cl)/C(=N\Nc1cccc(Cl)c1)c1c(O)c2ccccc2oc1=O | 69%
C/C(=N/O)c1ccc2c(c1)C(=NO)c1cc(/C(C)=N/O)ccc1-2 | 89.9% (active)
CCCCCCCCCCCC(=O)NC(CCC(=O)O)C(=O)O (centres undefined) | -6.05%
O=C1c2ccccc2C(=O)c2c1cccc2[N+](=O)[O-] | 90.9% (active)
C/C=C\C=N\NC(N)=S | 8.9%
Oc1c(Cl)cc(C(c2cc(Cl)c(O)c(Cl)c2)C(c2cc(Cl)c(O)c(Cl)c2)c2cc(Cl)c(O)c(Cl)c2)cc1Cl | 92.5% (active)
S=C1NC2=C(CSC/C2=C\c2ccccc2)C(c2ccccc2)N1 (centres undefined) | 60.2%
O=[N+]([O-])c1cccc2nc3ccccc3c(NCCNCCO)c12 | 75.3% (active)
COC12C=CC(CC1)c1c2c(O)c2ccncc2c1O (centres undefined) | 58.1%
